# According to PubChem BioAssay AID376 (PDSP, 2006):
# Among all 2,000 compounds or so, about 250 (12%) were called active. Shown is part of a subset that was picked to be rich in actives. Values without a mark were called inactive. Cut-off read from the data, not from the text of the source: active = hERG blockade below about -20% or above about 20%; inactive = in between.
# Molecular target: Voltage-gated inwardly rectifying potassium channel KCNH2 (Homo sapiens) (UniProt Q12809)
# Assay: modulators of KCNH2 ion channel function, cellular (AID 376);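 note: 0% = buffer alone and 100% = reference blocker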
# Conditions: hERG-expressing cells, channel activity single-concentration screen; concentration not given here
# Sequence of Voltage-gated inwardly rectifying potassium channel KCNH2 (Homo sapiens) (Q12809 whole entry, looked up): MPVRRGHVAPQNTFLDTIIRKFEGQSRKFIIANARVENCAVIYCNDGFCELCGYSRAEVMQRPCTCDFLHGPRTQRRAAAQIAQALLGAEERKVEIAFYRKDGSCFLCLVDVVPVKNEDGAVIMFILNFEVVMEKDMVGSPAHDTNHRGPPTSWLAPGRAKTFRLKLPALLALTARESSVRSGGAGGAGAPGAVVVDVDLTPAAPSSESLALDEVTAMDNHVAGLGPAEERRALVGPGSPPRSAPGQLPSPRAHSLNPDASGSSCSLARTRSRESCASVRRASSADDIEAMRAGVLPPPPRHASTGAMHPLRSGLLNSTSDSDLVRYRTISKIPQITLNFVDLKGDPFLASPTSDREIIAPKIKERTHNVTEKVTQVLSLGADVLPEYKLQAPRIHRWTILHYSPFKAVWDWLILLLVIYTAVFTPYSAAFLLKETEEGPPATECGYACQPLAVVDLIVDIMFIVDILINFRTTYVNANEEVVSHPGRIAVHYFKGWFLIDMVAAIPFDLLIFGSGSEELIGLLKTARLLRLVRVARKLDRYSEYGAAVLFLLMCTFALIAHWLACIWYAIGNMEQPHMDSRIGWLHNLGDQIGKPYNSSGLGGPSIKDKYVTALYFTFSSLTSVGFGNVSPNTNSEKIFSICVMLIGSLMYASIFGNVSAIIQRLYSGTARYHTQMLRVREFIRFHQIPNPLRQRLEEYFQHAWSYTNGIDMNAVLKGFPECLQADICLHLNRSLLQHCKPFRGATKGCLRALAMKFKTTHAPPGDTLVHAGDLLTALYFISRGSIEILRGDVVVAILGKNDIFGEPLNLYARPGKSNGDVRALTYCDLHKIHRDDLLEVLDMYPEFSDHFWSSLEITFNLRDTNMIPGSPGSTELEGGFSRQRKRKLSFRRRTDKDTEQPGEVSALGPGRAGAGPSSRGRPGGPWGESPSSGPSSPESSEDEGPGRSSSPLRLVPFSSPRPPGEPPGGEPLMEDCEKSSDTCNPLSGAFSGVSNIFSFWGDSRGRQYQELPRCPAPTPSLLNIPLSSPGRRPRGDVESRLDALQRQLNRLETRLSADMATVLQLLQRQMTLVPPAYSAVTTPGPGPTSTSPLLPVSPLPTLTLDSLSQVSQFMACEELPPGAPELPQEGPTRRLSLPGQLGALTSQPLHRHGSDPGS
row,SMILES,hERG blockade
1,Oc1ccc(Cl)cc1C=Nc1cnc2ccccc2c1,9.11%
2,S=C(S)NCCN1CCNCC1,6.35%
3,N=C(N)c1ccc(N=Nc2c(O)ccc3c2[nH]c2ccccc23)cc1,-25.6% (active)
4,Nc1n[nH]c2ccccc12,0.624%
5,CC1(C(=O)O)CCCC1C(=O)O (configuration not stated),0.951%
6,O=C(O)CCC(C(=O)O)N1C(=O)C2C3CCC(C3)C2C1=O (configuration not stated),7.54%
7,OCCSCc1ccccc1,-16.1%
8,Cn1ncc2c(Cl)ncnc21,12.1%
9,Cc1cc(C(C)(C)C)c(OCCCN2CCOCC2)c(C(C)(C)C)c1,20.8% (active)
10,OCCCN=C1CCCCC1,13.3%
11,c1cnc2c(c1)ccc1cccnc12,56.6% (active)
12,CC(C)C1OC(C=Cc2ccccc2)OCC1(C)C (configuration not stated),10.1%
13,Nc1nc(SCCc2ccccc2)c2[nH]cnc2n1,-0.569%
14,O=C(SCc1cccc2ccccc12)c1ccc(Cl)cc1,-11.8%
15,Nc1ccc(-c2ccc(Nc3cc(S(=O)(=O)O)c(N)c4c3C(=O)c3ccccc3C4=O)cc2)c(S(=O)(=O)O)c1,14.3%
16,CN(C)CCCn1c2ccccc2c2cnccc21,90.4% (active)
17,COc1ccc(CC(O)CN2CCOCC2)cc1 (configuration not stated),-3.36%
18,Cc1cc(Nc2ccc(N=Nc3ccc(O)c4ncccc34)cc2)nc(C)n1,7.41%
19,Clc1ccc2c(NCCNC3CCCCC3)ccnc2c1,63.2% (active)
20,NC(N)=NC(N)=Nc1c(F)c(F)c(F)c(F)c1F,-23.3% (active)
21,COc1cccc2c1C(CO)N1C(C#N)C3CC(C(=O)O)C(C1C2)N3C (configuration not stated),-24.5% (active)
22,COc1ccc(C=C(C#N)C(N)=O)cc1OC,4.46%
23,O=C(O)c1nn(-c2ccccc2-c2n[nH]c(=O)[nH]c2=O)c(=O)[nH]c1=O,7.69%
24,NC1(C(=O)O)CCCC1C(=O)O (configuration not stated),-13.4%
25,CC1(C)OCC(C2OC3OC(C)(C)OC3C2N)O1 (configuration not stated),-5.67%
26,O=C(O)c1c2c(c(O)c3c1CN(C1CCCCC1)CO3)OCN(C1CCCCC1)C2,-1.92%

row,SMILES,hERG blockade
1,COc1ccc(C(Nc2ccccn2)c2cc(C(C)(C)C)cc(C(C)(C)C)c2O)cc1 (configuration not stated),9.88%
2,CC1CC(C)(C)CC(OCCN2CCCCC2)(c2ccccc2)C1 (configuration not stated),21.3% (active)
3,Cc1cn(C2CC(N=[N+]=[N-])C(CO)O2)c(=O)[nH]c1=O (configuration not stated),9.12%
4,CC1=CC(=C(c2ccc(O)c(C)c2)c2ccccc2C(=O)O)C=CC1=O,30.9% (active)
5,CC(=O)OC1CCC2(C)C(=CCC3C2CCC2(C)C(C(C)C(=O)O)CCC32)C1 (configuration not stated),-4.67%
6,CN(CCc1ccccn1)c1ccc2c(c1)C(=O)c1ccccc1-2,75.4% (active)
7,O=C(O)C1C2OC(C(Br)C2Br)C1C(=O)O (configuration not stated),-2.82%
8,O=C(O)C(=Cc1ccccc1)Cc1ccccc1,-1.14%
9,CC12CCC(=O)C=C1CCC1C2C(O)CC2(C)C1CCC2(O)C(=O)CO (configuration not stated),14.3%
10,Cc1cccc2cc3ccc4ccccc4c3cc12,11.1%
11,C[N+](C)(C)c1cc2c(nn1)Nc1ccccc1S2,43.5% (active)
12,CCN(CC(=O)O)CC(=O)O,4.67%
13,C=C(Br)CN(C)CC(=C)Br,-27.2% (active)
14,CC1CCCC=CC2CC(OC(=O)CN(C)C)CC2C(O)C=CC(=O)O1 (configuration not stated),-21.9% (active)
15,Cc1cc(Cl)nc(NC(=O)CSc2ccc(Cl)cc2)n1,-7.4%
16,Nc1nc(N)c(N=Nc2ccc(C(=O)O)c(O)c2)c(N)n1,12.4%
17,O=c1ccc(-c2ccccc2)n[nH]1,17.2%
18,Cc1cn(CCC(N)C(=O)O)c(=O)[nH]c1=O (configuration not stated),2.71%
19,Cc1cc(=O)[nH]c(N=C(N)Nc2ccc(Cl)cc2)n1,-17.7%
20,CC(C)c1ccc(C(C(=O)O)=C(O)C(=O)O)cc1,6.01%
21,Fc1cccc(F)c1C(Nc1nncs1)Nc1nncs1,-2.76%
22,CCC(N)(C(=O)O)C(C)C (configuration not stated),-13.5%
23,COc1ccc(C(=O)NN=C2C(=O)c3c(C)cc(C)cc3CC2(C)C)cc1,8.71%
24,O=C(O)CCSc1ncnc2nc[nH]c12,2.65%
25,Nc1nc(-c2ccccc2)c(-c2ccccc2)c(-c2nc(N)nc(-c3ccccc3)c2-c2ccccc2)n1,1.5%
26,N=C(N)SCCON1C(=O)c2ccccc2C1=O,-2.21%

row,SMILES,hERG blockade
1,c1ccc2c(c1)-c1ccccc1C2N1CC2CCC(CC2)C1,-7.32%
2,CC(=O)OC1CCC2(C)C(=CCC3C2CCC2(C)C(c4cc(C(F)(F)F)n(C(C)=O)n4)CCC32)C1 (configuration not stated),20.6% (active)
3,O=C1c2ccccc2C(=O)c2c1ccc(C(=O)O)c2-c1ccc2ccccc2c1,66.5% (active)
4,Cc1cc(=O)[nH]c2cc3oc4ccccc4c3cc12,4.54%
5,COC(=O)CCC(C)C1CCC2C3CCC4CC(O)CCC4(C)C3CCC12C (configuration not stated),3.2%
6,O=S(=O)(O)c1ccc(N=Nc2ccc3c(S(=O)(=O)O)cccc3c2O)c2ccccc12,14.9%
7,CN(C)CCN(c1ccccn1)c1ccccn1,-15.1%
8,O=C(O)C1C2C=CC(O2)C1C(=O)NCc1cccnc1 (configuration not stated),5.66%
9,O=S1(=O)CCN(c2ccccc2CC(c2c[nH]c3ccccc23)c2c[nH]c3ccccc23)CC1,32.2% (active)
10,CC(=NO)c1cccc[n+]1Cc1ccccc1,-12.2%
11,CN(CC(=O)O)CC(=O)O,9.14%
12,O=C(O)CCC(=O)c1ccc[nH]1,1.12%
13,COc1cccc2c1C(=N)c1c(O)c3c(c(O)c1C2=O)CC(O)(C(C)=O)CC3OC1CC(N)C(O)C(C)O1 (configuration not stated),32.2% (active)
14,c1ccc2c[n+](Cc3ccnc4ccccc34)ccc2c1,16.2%
15,Cc1cc(CN2CCCCC2)c(O)c(CN2CCCCC2)c1,8.76%
16,O=C(O)C1CCCN1 (configuration not stated),5.2%
17,CC(C)C(=O)Cc1ccc2ccccc2n1,-1.76%
18,O=C(O)C(Cc1c[nH]c2ccccc12)C(=O)NO (configuration not stated),-0.439%
19,CC(CC(=O)O)C(C(=O)O)C(=O)O (configuration not stated),2.78%
20,COc1cc2c3cc1Oc1c(OC)c(OC)cc4c1C(Cc1ccc(O)c(c1)Oc1ccc(cc1)CC3N(C)CC2)CN(C)C4 (configuration not stated),37.9% (active)
21,CC12CCC(O)CC1CCC1C2CCC2(C)C(c3cc(C(F)(F)F)n[nH]3)CCC12 (configuration not stated),8.14%
22,Cc1cc2nc3[nH]c4c(Cl)cc(Cl)cc4c3nc2cc1C,-2.06%
23,O=C(O)CC(C(=O)O)C1c2ccccc2-c2ccccc21 (configuration not stated),14.3%
24,CC1CC2C3CCC4=CC(=O)C=CC4(C)C3(F)C(O)CC2(C)C1(O)C(=O)COP(=O)(O)O (configuration not stated),-1.33%
25,Clc1ccc(Cl)c(Nc2ccnc(SCc3ccccc3)n2)c1,-4.72%
26,CC(C)Cn1cnc2c(SCc3ccc(Cl)cc3Cl)nc(N)nc21,20.1% (active)

row,SMILES,hERG blockade
1,NNC(=O)CCc1ccc2ccc3ccccc3c2c1,-44.7% (active)
2,O=[N+]([O-])c1ccc2c(N=Nc3ccc4ccccc4c3O)c(O)cc(S(=O)(=O)O)c2c1,23.1% (active)
3,Cc1[nH]c2c(C)ccc(C)c2c1CC(=O)O,-7.4%
4,O=C(O)C(CCc1ccccc1)N1C(=O)c2ccccc2C1=O (configuration not stated),0.137%
5,Nc1cc(S(=O)(=O)O)cc2ccc(S(=O)(=O)O)cc12,-2.77%
6,ClC(Cl)(Cl)C(N1CCN(c2ccccc2)CC1)N1CCN(c2ccccc2)CC1,3.84%
7,Cc1cc(N)c2cc(NC(=O)Nc3ccc4nc(C)cc(N)c4c3)ccc2n1,1.21%
8,CCOC(=O)Cn1c(C(F)(F)F)nc2nc(Cl)c(Cl)nc21,13.4%
9,CCCS(=O)(=O)O,-0.642%
10,CCOc1ccc2nc3cc(N=Nc4ccc(N)nc4N)ccc3c(N)c2c1,19.7%
11,Oc1ccc(Cl)cc1Cc1cc(Cl)cc(Cc2cc(Cl)ccc2O)c1O,20.3% (active)
12,O=C(O)c1c(-c2c3ccc(=O)cc-3oc3cc(O)ccc23)cc2ccccc2c1-c1ccccc1,11.7%
13,Clc1ccc(CSc2ncnc3c2ncn3C2CCCCO2)cc1 (configuration not stated),24.5% (active)
14,Cc1cc(Cl)ccc1OCC(=O)Oc1c(Cl)c(Cl)c(Cl)c(Cl)c1Cl,-9.38%
15,CC(CCC(=O)O)C1CCC2C3C(O)CC4CC(O)CCC4(C)C3CC(O)C12C (configuration not stated),5.61%
16,NC(N)=NNC(=O)C(=O)O,-3.63%
17,Nc1ncnc2c1ncn2C1OC(CO)C(O)C1N (configuration not stated),13.4%
18,Cc1nc2ccccc2nc1N1CCCC1,-18.7%
19,NC(CSCc1ccc(I)cc1)C(=O)O (configuration not stated),8.02%
20,CNc1ncnc(Sc2nc(N)nc3nc[nH]c23)c1[N+](=O)[O-],-10.6%
21,Cn1ncc2c(NCCc3ccccc3)nc(Cl)nc21,10%
22,O=C1CC2OCC=C3CN4CCC5(C(=O)O)C(N1)C2C3CC45 (configuration not stated),-10.2%
23,Clc1ccc2c(c1)N(CCCN1CCCC13CCCCC3)c1ccccc1S2,4.63%
24,NCc1nnn(Cc2ccccc2)c1N,0.879%
